Results taken from PubChem BioAssay (NCATS).
Starred links: 1 amine or outer side, 2 acyl side, 3 side chain; linkers in the order of their positions; H or OH if unused. Positions of bridges follow the written chain, without caps; N, C: chain ends. Non-standard residues stand in square brackets, D forms with d. Residues, ends and D or L forms follow the SMILES beside them. *: point of attachment. X2 = NC1=C[C@@H](O)C[C@H]([C@H](N[*:1])C(=O)[*:2])N1; ΔAla(3-NHCONH2) = NC(=O)NC=C(N)C(=O)O; β3hOrn = NCCC[C@H](N)CC(=O)*; Dap = NC[C@H](N)C(=O)O

Experiment: qHTS profiling of the MIPE4 collection as inhibitors of Plasmodium falciparum (DD2) proliferation (AID 743345)
Conditions: P. falciparum Dd2 in erythrocytes, SYBR Green DNA, 72 h; at 28.5 µM (top of the series)
Description: Plasmodium falciparum is a virulent malarial parasite that kills 1-2 million people worldwide each year. Transmitted by mosquitoes, the sporozoite form of the parasite enters the blood stream to infect hepatocytes, where they become merozoites that infect red blood cells (erythrocytes). Within erythrocytes, merozoites begin a […] cycle of growth and division, after which the parasite is released to infect new red blood cells. Gametocytes, which form within erythrocytes as well, circulate in the bloodstream and are ingested by the mosquito, thereby completing the life cycle. To profile malarial isolates for differential chemical responses and to identify inhibitors of malarial growth, an assay that measures P. falciparum growth and replication within erythrocytes was employed. This assay uses a DNA binding fluorescent dye (SYBR Green) to detect parasite DNA following cell lysis. Because mature erythrocytes lack DNA, only Plasmodium-derived DNA is detected.
The SYBR Green viability assay was adapted from a method described previously (Plouffe et al., 2008). For screening 3 ul culture medium was dispensed into 1536 well black clear bottom plates (Aurora Biotechnologies) using a Multidrop Combi (Thermo Fisher Scientific Inc.), 23 nL compounds in DMSO were added by a pin tool (Kalypsys), and 5 ul of erythrocytes infected with P. falciparum (0.3% parasitemia, 2.5% hematocrit final concentration) were added. The plates were incubated at 37 C in a humidified incubator in 5% CO2 for 72 h, and 2 ul lysis buffer (20 mM Tris HCl, 10 mM EDTA, 0.16% saponin, 1.6% triton X, 10X SYBR Green I supplied as 10,000X […] by Invitrogen) was added to each well. The plates were mixed for 25 sec with gentle shaking and incubated overnight at room temperature in the dark. The following morning, fluorescence intensity at 485(14) nm excitation and 535(25) nm emission wavelengths was measured on an EnVision (Perkin Elmer) plate reader. Plate reads were normalized relative to the control inhibitor (0.29 uM artemisinin) and vehicle (DMSO) wells present on each plate and then corrected by an algorithm using vehicle-only control plates at the beginning and end of the compound plate stack.
`Cc1nc2c(C#N)cccc2n1-c1ccc(C(=O)NC2CC2)s1` gave a parasite growth remaining, % of DMSO control (lower = more inhibition) of 9.03%.
Molecule `CN[C@@H]1[C@@H](O[C@H]2[C@H](O[C@H]3[C@H](O)[C@@H](O)[C@H](N=C(N)N)[C@@H](O)[C@H]3N=C(N)N)O[C@@H](C)[C@]2(O)C=O)O[C@@H](CO)[C@H](O)[C@H]1O` has a parasite growth remaining, % of DMSO control (lower = more inhibition) of 105%.
For `CN(C(=O)OC(C)(C)C)[C@@H](Cc1ccc(O[S+](=O)([O-])c2cccc3cnccc23)cc1)C(=O)N1CCN(C(=O)OCc2ccccc2)CC1`, the parasite growth remaining, % of DMSO control (lower = more inhibition) was 6.02%.
With `CCCC[C@@H]1C[C@@H](C(=O)NC([C@H](C)Cl)[C@H]2O[C@H](S)[C@H](O)[C@@H](O)[C@@H]2O)N(C)C1` (some centres not stated) the parasite growth remaining, % of DMSO control (lower = more inhibition) was 38%.
Work on `NCCC[C@H](N)CC(=O)N[C@H]1CNC(=O)[C@H]([C@H]2C[C@H](O)C=C(N)N2)NC(=O)C(=CNC(N)=O)NC(=O)[C@H](CO)NC(=O)[C@H](CO)NC1=O` (β3hOrn-[Dap]SS[ΔAla(3-NHCONH2)][X2]; lactam 1-C) yielded a parasite growth remaining, % of DMSO control (lower = more inhibition) of 96%.
`CC1(C)O[C@@H]2[C@H]3OC(C)(C)O[C@]3(COS(N)(=O)=O)OC[C@H]2O1` gave a parasite growth remaining, % of DMSO control (lower = more inhibition) of 93.9%.
`CN([C@@H](Cc1ccc(O[S+](=O)([O-])c2cccc3cnccc23)cc1)C(=O)N1CCN(C(=O)OCc2ccccc2)CC1)[S+](=O)([O-])c1cccc2cnccc12` showed a parasite growth remaining, % of DMSO control (lower = more inhibition) of 6.72%.
Molecule `C[C@H]1C[C@H]2C3CCC4=CC(=O)C=C[C@@]4(C)[C@@]3(Cl)[C@@H](O)CC2(C)[C@@]1(OC(=O)c1ccco1)C(=O)CCl` (some centres not stated) has a parasite growth remaining, % of DMSO control (lower = more inhibition) of 6.79%.
With `COc1cc(C)c2c(Oc3cccc(C(F)(F)F)c3)c(OC)cc(NCCCC(C)N)c2n1` (configuration not stated) the parasite growth remaining, % of DMSO control (lower = more inhibition) was 6.22%.
`C[C@H]1Cc2c([nH]c3cc(Cl)c(F)cc23)[C@@]2(N1)C(=O)Nc1ccc(Cl)cc12` showed a parasite growth remaining, % of DMSO control (lower = more inhibition) of 6.27%.
In the case of `CO[C@H]1C=CO[C@@]2(C)Oc3c(C)c(O)c4c(O)c(c(C=NN5CCN(C)CC5)c(O)c4c3C2=O)NC(=O)C(C)=CC=CC(C)[C@H](O)[C@@H](C)[C@@H](O)[C@@H](C)[C@@H](OC(C)=O)[C@H]1C` (some centres not stated), the parasite growth remaining, % of DMSO control (lower = more inhibition) is reported as 6.12%.
`CC(=O)NCC1CN(c2ccc(N3CCOCC3)c(F)c2)C(=O)O1` (configuration not stated) showed a parasite growth remaining, % of DMSO control (lower = more inhibition) of 94.2%.
In the case of `O=CN(O)CCCP(=O)(O)O`, the parasite growth remaining, % of DMSO control (lower = more inhibition) is reported as 19.9%.
In the case of `COC1=C2C[C@H](C)C[C@H](OC)[C@@H](O)[C@@H](C)C=C(C)[C@H](OC(N)=O)[C@@H](OC)C=CC=C(C)C(=O)NC(=CC1=O)C2=O`, the parasite growth remaining, % of DMSO control (lower = more inhibition) is reported as 7.35%.
With `CN(C)CCC=C1c2ccccc2COc2ccccc21` the parasite growth remaining, % of DMSO control (lower = more inhibition) was 53.4%.
`CC(C)(C)OC(=O)N[C@@H](Cc1ccc(O[S+](=O)([O-])c2cccc3cnccc23)cc1)C(=O)Nc1ccc(-c2ccccc2)cc1` showed a parasite growth remaining, % of DMSO control (lower = more inhibition) of 8.82%.
`C[C@H]1CCN(C(=O)CC#N)C[C@H]1N(C)c1ncnc2[nH]ccc12` gave a parasite growth remaining, % of DMSO control (lower = more inhibition) of 98.8%.
Molecule `CCN(CC)CCOc1ccc2c(=O)c3ccc(Cl)cc3n(CCN(CC)CC)c2c1` has a parasite growth remaining, % of DMSO control (lower = more inhibition) of 6.06%.
`CC(C)=CCCC(C)=CCNCCNC1C2CC3CC(C2)CC1C3` (configuration not stated) gave a parasite growth remaining, % of DMSO control (lower = more inhibition) of 6.17%.
Molecule `COc1ccc(S(=O)(=O)N(CCO)c2ccccc2CN(C)CC=Cc2ccc(Cl)cc2)cc1` has a parasite growth remaining, % of DMSO control (lower = more inhibition) of 26.4%.
Molecule `CCOc1ccc(F)cc1C1(O)C(N)=Nc2ccc(Cl)cc21` (configuration not stated) has a parasite growth remaining, % of DMSO control (lower = more inhibition) of 6.08%.
With `C[C@]1(COc2ccc(N3CCC(Oc4ccc(OC(F)(F)F)cc4)CC3)cc2)Cn2cc([N+](=O)[O-])nc2O1` the parasite growth remaining, % of DMSO control (lower = more inhibition) was 82%.
